EBV LMP1 NFkB: reduces LMP1-driven NF-kappaB luciferase signal; AID 504558; actives 0.69% (n = 350,000); LMP1-induced NF-kappaB luciferase reporter cells, luminescence; inhibition, % at 12.5 µM; in the data active = inhibition above about 41%;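 also: 0% = neutral control wells and 100% = reference inhibitor control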
MITF TRPM1 inh: reduces MITF-dependent TRPM1 promoter luciferase signal; SK-MEL-5 TRPM1 promoter luciferase, 24 h; inhibition, % at 12.5 µM; actives 0.83% (n = 330,000); AID 488899;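 active = mean inhibition across replicates of 60% or more, whatever share of single replicates reaches that level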
PGC1a acetyl inh: lowers PGC1a acetylation signal in U2OS cells; AlphaScreen anti-acetyl-lysine; with virally co-expressed GCN5 acetyltransferase; inhibition, % at 15.6 µM; actives 0.17% (n = 350,000); AID 651687;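 active = every replicate shows inhibition of at least 40%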;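 also: 0% = neutral control wells and 100% = positive control wells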
PAX8 inh HTS: inhibitors of PAX8 transcriptional activity in RMG-I cells | AID 652154 | actives 1.2% (n = 360,000) | RMG-I TPO-luciferase reporter, SteadyGlo, 24 h | inhibition, % at 12.6 µM;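 active = mean replicate inhibition at least 60% with every replicate also reaching 60%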;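 also: luciferase light reporting Pax8 driven TPO promoter activity; plate controls were median of neutral control wells for no effect and mitoxantrone controls for full effect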
EWS-Fli block: blocks EWS/Fli oncoprotein-driven transcription; actives 0.67% (n = 350,000); AID 651661; inhibition, % at 12.6 µM; A673 NR0B1-luciferase reporter, viability-normalised;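 active = mean inhibition of at least 50% after viability correction, with every replicate also passing that limit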;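 also: firefly luciferase signal divided by Alamar Blue viability fluorescence both relative to DMSO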
LGR2 inh: inhibitors of bursicon-induced Drosophila LGR2 receptor cAMP signaling; inhibition, % at 9.99 µM; HEK293 LGR2, CRE-luciferase, bursicon-stimulated, 4 h; AID 720647; actives 0.35% (n = 380,000);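 active = drop in luminescence signal, shown as inhibition above about 50% in the replicate tests, limit read from the data, passing the limit was not always enough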;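 also: agonist challenge used bursicon conditioned medium at about half maximal strength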
* hit, by the source's call; ! = not active in a repeat. Shown are actives, neighbours in structure and some others; about 2.2% of the full set was active somewhere.

`C[C@@H]1CN([C@@H](C)CO)C(=O)c2cc(NC(=O)Nc3cccc4ccccc34)ccc2O[C@H]1CN(C)C(=O)Nc1ccc2c(c1)OCO2` gave PGC1a acetyl inh -1, PAX8 inh HTS -9, EWS-Fli block -16 and LGR2 inh 10.
`O=C(Nc1nc2ccc(C(=O)N3CCCCC3)cc2s1)C1CCCCC1` gave EBV LMP1 NFkB -21, MITF TRPM1 inh 1, PGC1a acetyl inh 1, PAX8 inh HTS -26, EWS-Fli block 54* and LGR2 inh -11.
For CC(C)NC(=O)N(C)C[C@H]1Oc2cc(C#CC3CC3)ccc2S(=O)(=O)N([C@H](C)CO)C[C@@H]1C the results were PGC1a acetyl inh -4, EWS-Fli block -4 and LGR2 inh 26.
`O=[N+]([O-])/C=C/c1c(OCc2ccccc2)ccc2ccccc12` gave EBV LMP1 NFkB -20 and MITF TRPM1 inh 98*.
For O=C1c2ccccc2-c2nc3ccccc3nc21 the results were EBV LMP1 NFkB -3, MITF TRPM1 inh -31 and PGC1a acetyl inh 1.
COc1ccc(C#Cc2ccc([C@H]3[C@@H](CO)N4CCCCN(C(=O)Nc5ccc(F)cc5)C[C@H]34)cc2)cc1 was read as PGC1a acetyl inh -57, PAX8 inh HTS -1 and LGR2 inh -13.
For CCOC(=O)c1sc(N(Cc2ccccc2)C(=O)CCl)nc1C the results were EBV LMP1 NFkB 1, MITF TRPM1 inh 12, PGC1a acetyl inh -2, PAX8 inh HTS -52, EWS-Fli block 57* and LGR2 inh -6.
`C[C@H](CO)N1C[C@H](C)[C@H](CN(C)C(=O)C2CC2)Oc2ncc(C#CCc3ccccc3)cc2C1=O` gave PGC1a acetyl inh -3, EWS-Fli block -5 and LGR2 inh 7.
Screening COc1ccc(S(=O)(=O)N(C)C[C@@H]2Oc3ccc(NS(=O)(=O)c4ccc(F)cc4)cc3C(=O)N([C@@H](C)CO)C[C@@H]2C)cc1 returned PGC1a acetyl inh -9, PAX8 inh HTS -16, EWS-Fli block 0 and LGR2 inh -7.
Screening N#Cc1ccc(NC(=O)COC(=O)C2CCC2)cc1 returned EBV LMP1 NFkB -4, PGC1a acetyl inh 1, PAX8 inh HTS 113*, EWS-Fli block 1 and LGR2 inh -9.
Screening C[C@@H]1CN([C@H](C)CO)C(=O)c2cc(NC(=O)CCC(F)(F)F)ccc2O[C@@H](C)CCCCO[C@@H]1CN(C)C(=O)CCC(F)(F)F returned PGC1a acetyl inh -8, PAX8 inh HTS -24, EWS-Fli block -4 and LGR2 inh -11.
Screening Cc1ccccc1C(=O)N/N=C/c1ccc([N+](=O)[O-])s1 returned EBV LMP1 NFkB -7, MITF TRPM1 inh 94*, PGC1a acetyl inh -20 and LGR2 inh 24.
For O=C(NC(Nc1nc2ccc([N+](=O)[O-])cc2s1)(C(F)(F)F)C(F)(F)F)c1cccnc1 the results were EBV LMP1 NFkB 32, MITF TRPM1 inh 78*, PAX8 inh HTS 93* and EWS-Fli block 4.
Cc1noc(C)c1S(=O)(=O)Nc1ccc2c(c1)C(=O)N([C@@H](C)CO)C[C@@H](C)[C@H](CN(C)C(=O)Nc1ccc(F)cc1)OCCCC[C@H](C)O2 was read as PGC1a acetyl inh 9, PAX8 inh HTS -11, EWS-Fli block -10 and LGR2 inh -2.
For CCN(CC)c1ccc(C(NC(=O)C(C)C)c2ccc3cccnc3c2O)cc1 (configuration not stated) the results were EBV LMP1 NFkB 72*, PGC1a acetyl inh 20, PAX8 inh HTS 93* and EWS-Fli block 45.
For O=C(N/N=C/C=C/c1ccccc1[N+](=O)[O-])c1cccs1 the results were EBV LMP1 NFkB -8, MITF TRPM1 inh -6, PGC1a acetyl inh 4, PAX8 inh HTS -1, EWS-Fli block -14 and LGR2 inh -12.
`C[C@@H](NC(=O)C[C@H]1CC[C@H](NC(=O)C2CC2)[C@@H](CO)O1)c1ccccc1` gave PGC1a acetyl inh 6, PAX8 inh HTS -2, EWS-Fli block 7 and LGR2 inh -2.
Screening CCCCCCCCC(=O)O returned PGC1a acetyl inh 66*.
CN(Cc1ccccc1)CC1CC(c2ccccc2)OC(c2ccc(NC(=O)CCCCCCC(=O)O)cc2)O1 (configuration not stated) was read as PGC1a acetyl inh 6, PAX8 inh HTS -10 and EWS-Fli block 4.
For COc1ccc(CN(C)C[C@@H]2OCCCC[C@H](C)Oc3ccc(NS(=O)(=O)c4ccc(C)cc4)cc3C(=O)N([C@H](C)CO)C[C@H]2C)cc1 the results were PGC1a acetyl inh -4, PAX8 inh HTS 82*, EWS-Fli block 11 and LGR2 inh 14.
For CCC(C(=O)Nc1cc(C(=O)Nc2cc(C)ccn2)ccc1Cl)c1ccccc1 (configuration not stated) the results were EBV LMP1 NFkB 3, MITF TRPM1 inh -3, PAX8 inh HTS 69*, EWS-Fli block -4 and LGR2 inh -10.
Screening CCc1ccc(NC(=O)Cn2c3[n+](c4c(F)c(F)ccc42)CCCCC3)cc1 returned EBV LMP1 NFkB -4, MITF TRPM1 inh 20, PGC1a acetyl inh -6, PAX8 inh HTS 76*, EWS-Fli block 12 and LGR2 inh 3.
`Nc1ccc2nc(NC(=O)C3CCCCC3)sc2c1` gave EBV LMP1 NFkB -26, MITF TRPM1 inh -54, PGC1a acetyl inh 5, PAX8 inh HTS -163, EWS-Fli block -35 and LGR2 inh -370.
COc1ccc2[nH]c(=O)c(CN(CCN3CCCC3)C(=O)Nc3ccccc3Cl)cc2c1 was read as EBV LMP1 NFkB 20, MITF TRPM1 inh -23 and PGC1a acetyl inh 36.
Cc1cc(C)nc(Sc2nc(Nc3ccccc3)nc(Sc3nc(C)cc(C)n3)n2)n1 was read as EBV LMP1 NFkB 3, MITF TRPM1 inh -8, PGC1a acetyl inh 2, PAX8 inh HTS 61* and LGR2 inh 0.
CCN1CCN(Cc2ccc(NC(=O)c3cc(NC(=O)c4cc(C)on4)cc(OC)c3)cc2C(F)(F)F)CC1 was read as EBV LMP1 NFkB -7, MITF TRPM1 inh 50, PGC1a acetyl inh 0, PAX8 inh HTS 12, EWS-Fli block 10 and LGR2 inh -2.
C[C@@H]1CCCCO[C@@H](CN(C)Cc2ccc(C(F)(F)F)cc2)[C@H](C)CN([C@H](C)CO)C(=O)c2cc(NC(=O)CCCN(C)C)ccc2O1 was read as PGC1a acetyl inh -4, EWS-Fli block 12 and LGR2 inh 5.

High-throughput results as filed in PubChem BioAssay.
